The text below walks through data of PubChem BioAssay.

Test [1] deals with Albumin (Bos taurus) (UniProt P02769). Description: bovine serum albumin binders on microarray, profiling panel, artefact control for SMM control protein annotation, biochemical, small-molecule microarray, Alexa647 label, 635/667 nm fluorescence (AID 1118).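 Note: score merges 667 nm emission intensity and signal-to-noise per printed compound spot.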 The following applies: BSA-A647 binding, fluorescence 635 nm, higher = more signal.
Test [2] can be described thus: small-molecule microarray binders of probe aXIP, primary screen, biochemical, NeuroSMM set, 635/667 nm fluorescence (AID 1119).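 Note: probe is the protein aXip251-270 applied at 1 µg/mL to compound-printed slides; binding of probe to printed compounds measured as 667 nm fluorescence plus signal to noise.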 The following applies: higher = more signal, called active from +8 up or from −8 down.
A short description of test [3]: small-molecule binders of probe aNOTCH3, primary screen, biochemical, small-molecule microarray, 635/667 nm fluorescence (AID 1120).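 Note: probe is a biotin-tagged antibody raised against NOTCH3 rather than NOTCH3 protein; score merges spot fluorescence near 667 nm with spot signal to noise.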 To be noted: higher = more signal.
Test [4] in a line: small-molecule binders of probe aNOTCH2, primary screen, biochemical, small-molecule microarray, 635/667 nm fluorescence (AID 1121).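 Note: score merges feature fluorescence read at 667 nm with its signal to noise.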 To be noted: higher = more signal.
The target in test [5] is Carbonic anhydrase 2 (Homo sapiens) (UniProt P00918). The experiment in a line: CAII small-molecule binders, profiling panel, biochemical, small-molecule microarray, Alexa647-labelled CAII (AID 1122). The following applies: CAII-A647 binding fluorescence, higher = more signal.
Test [6] in a line: COS7 lysate on small-molecule microarray, probe aHis, 635 nm (AID 1123).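 Note: z-score combines 667nm fluorescence intensity with signal-to-noise per printed compound spot.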 The following applies: COS7 cell lysate, fluorescence, higher = more signal.
A short description of test [7]: compound binding in COS7 lysate, probe aLAP1, primary screen, cell lysate, small-molecule microarray (AID 1124).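 Note: lysate comes from COS7 cells expressing LAP1 and is applied at 0.3 µg/mL; score merges spot fluorescence near 667 nm with signal-to-noise over triplicate slides.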 The following applies: probe aLAP1, fluorescence, higher = more signal.
The subject of test [8] is Sam68 (KHDRBS1). The experiment in a line: Sam68 small-molecule binders, primary screen, biochemical, small-molecule microarray, 635 nm fluorescence (AID 1125).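 Note: score merges 667 nm channel intensity with signal to noise over triplicate slides.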 To be noted: small-molecule microarray binding, higher = more signal.
In test [9] the test system is Chordin-like protein 2 (CHRDL2). Description: CHRDL2 small-molecule binders, primary screen, biochemical, small-molecule microarray, 635 nm fluorescence (AID 1126).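 Note: printed compound slides probed with Chrdl2 protein at 4 µg/mL for 1 h at 4 C; score merges 667 nm emission intensity with signal to noise over three replicate slides.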 The following applies: small-molecule microarray binding, fluorescence 635 nm; higher = more signal.
Test [10] concerns the target Concanavalin-A (Canavalia ensiformis) (UniProt P02866). The experiment in a line: ConA small-molecule binders, primary screen, artefact control for SMM control protein annotation, biochemical, small-molecule microarray, Alexa647 label, 635 nm (AID 1127).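 Note: z combines 667 nm emission intensity with signal-to-noise across three replicate slides.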 To be noted: ConA-A647 binding fluorescence, higher = more signal.
Test [11] can be described thus: anti-His antibody binders, primary screen, artefact control for SMM control protein annotation, biochemical, small-molecule microarray, 635 nm fluorescence (AID 1128).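 Note: score merges feature fluorescence with signal-to-noise for each printed compound spot.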 To be noted: anti-His Alexa647 antibody binding, higher = more signal.
In test [12] the test system is Human papillomavirus type 1a E7 protein (residues 1-88). The experiment in a line: HPV1a E7 small-molecule binders, primary screen, biochemical, small-molecule microarray, residues 1-88, 635 nm (AID 1129). To be noted: small-molecule microarray binding, fluorescence 635 nm; higher = more signal.
In test [13] the target is Focal adhesion kinase 1 (Homo sapiens) (UniProt Q05397). Description: small-molecule microarray binders of FAK, primary screen, biochemical, 635/667 nm fluorescence, BSA, DTT (AID 1130).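 Note: composite of spot emission at 667 nm and signal to noise over triplicate slides.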 The following applies: PTK2 binding, 635 nm fluorescence, higher = more signal.
In test [14] the test system is Fibrinogen (Alexa647-labelled). Description: fibrinogen binders on compound microarrays, profiling panel, artefact control for SMM control-protein annotation, biochemical, small-molecule microarray, 635/667 nm fluorescence (AID 1131).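 Note: z-score merges 667 nm fluorescence with per-spot signal-to-noise over triplicate slides.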 To be noted: fibrinogen-A647 binding fluorescence, higher = more signal.
The target of test [15] is Follistatin (Homo sapiens) (UniProt P19883). Description: follistatin binders on small-molecule microarrays, primary screen, biochemical, small-molecule microarray, 635/667 nm fluorescence (AID 1132). The following applies: FST binding, 635 nm fluorescence, higher = more signal.
The target in test [16] is Fibroblast growth factor 2 (Homo sapiens) (UniProt P09038). The experiment in a line: FGF2 binders on small-molecule microarrays, primary screen, biochemical, small-molecule microarray, 635/667 nm fluorescence (AID 1133). To be noted: small-molecule microarray binding, FGF2, fluorescence 635/667; higher = more signal.
Test [17] is described as follows: mitochondrial membrane potential change in A549 cells, profiling panel, cell-based, JC-1 fluorescence, basal, 24 h, 100 nL (AID 1138).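 Note: A549 lung adenocarcinoma cells under basal conditions with no added stimulus; test concentration not given here.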 The following applies: higher = more signal.
Test [18] deals with Lefty1. Description: Lefty1 binders on small-molecule microarrays, primary screen, biochemical, small-molecule microarray, 635/667 nm fluorescence (AID 1139). To be noted: small-molecule microarray binding, fluorescence 635/667; higher = more signal.
Test [19] has as its system wheat germ agglutinin (Triticum aestivum), Alexa647-labelled. Description: wheat germ agglutinin binders on compound microarrays, profiling panel, artefact control for SMM control-protein annotation, biochemical, small-molecule microarray, 635/667 nm fluorescence (AID 1140).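 Note: score merges 667 nm feature emission with signal to noise over triplicate slides.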 The following applies: WGA-A647 binding, 635 nm fluorescence, higher = more signal.
For test [20], the target named is Luciferin 4-monooxygenase (Photinus pyralis) (UniProt P08659). Description: firefly luciferase enzyme inhibitors, primary screen, biochemical, luminescence, purified enzyme, 2006 set (AID 1141).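 Note: cell-free assay with purified firefly luciferase at 100 ng per well in PBS; test concentration not given here.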 To be noted: SteadyGlo luminescence, 30 min, higher = more signal, called active from +8 up or from −8 down.

Calls of active or inactive are those of the source.

Fibroblast growth factor 2 (Homo sapiens), sequence (P09038 whole entry, looked up): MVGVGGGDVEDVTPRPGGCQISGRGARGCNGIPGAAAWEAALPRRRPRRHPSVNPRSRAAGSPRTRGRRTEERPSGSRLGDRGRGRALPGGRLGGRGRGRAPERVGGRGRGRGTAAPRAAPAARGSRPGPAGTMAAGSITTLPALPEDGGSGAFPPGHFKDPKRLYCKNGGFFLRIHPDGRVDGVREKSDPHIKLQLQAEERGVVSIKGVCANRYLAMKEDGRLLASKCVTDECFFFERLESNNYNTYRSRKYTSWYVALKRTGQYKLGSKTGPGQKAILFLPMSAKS
Concanavalin-A (Canavalia ensiformis), sequence (P02866 whole entry, looked up): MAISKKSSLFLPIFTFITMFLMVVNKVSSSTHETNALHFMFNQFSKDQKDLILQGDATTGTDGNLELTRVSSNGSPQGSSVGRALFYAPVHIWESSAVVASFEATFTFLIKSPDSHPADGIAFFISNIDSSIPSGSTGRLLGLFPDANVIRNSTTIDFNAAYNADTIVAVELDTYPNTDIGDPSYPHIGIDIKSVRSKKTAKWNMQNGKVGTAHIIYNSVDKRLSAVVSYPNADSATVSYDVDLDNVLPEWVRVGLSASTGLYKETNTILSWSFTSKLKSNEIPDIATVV
Albumin (Bos taurus), sequence (P02769 whole entry, looked up): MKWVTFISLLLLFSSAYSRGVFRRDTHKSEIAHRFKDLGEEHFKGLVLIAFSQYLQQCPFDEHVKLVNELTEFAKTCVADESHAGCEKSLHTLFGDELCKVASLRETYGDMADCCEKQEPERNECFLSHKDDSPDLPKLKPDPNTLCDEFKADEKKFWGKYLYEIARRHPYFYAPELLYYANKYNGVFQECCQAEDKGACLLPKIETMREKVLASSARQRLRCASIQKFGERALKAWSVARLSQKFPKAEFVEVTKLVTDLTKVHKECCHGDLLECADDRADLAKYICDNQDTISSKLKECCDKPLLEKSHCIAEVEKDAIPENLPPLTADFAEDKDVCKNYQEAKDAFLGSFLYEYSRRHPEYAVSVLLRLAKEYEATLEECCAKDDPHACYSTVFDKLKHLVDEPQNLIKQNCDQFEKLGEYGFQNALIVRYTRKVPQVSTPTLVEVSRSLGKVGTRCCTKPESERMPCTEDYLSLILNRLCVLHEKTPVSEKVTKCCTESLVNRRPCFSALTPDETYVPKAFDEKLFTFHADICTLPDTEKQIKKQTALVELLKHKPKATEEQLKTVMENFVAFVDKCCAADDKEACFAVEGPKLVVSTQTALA
Follistatin (Homo sapiens), sequence (P19883 whole entry, looked up): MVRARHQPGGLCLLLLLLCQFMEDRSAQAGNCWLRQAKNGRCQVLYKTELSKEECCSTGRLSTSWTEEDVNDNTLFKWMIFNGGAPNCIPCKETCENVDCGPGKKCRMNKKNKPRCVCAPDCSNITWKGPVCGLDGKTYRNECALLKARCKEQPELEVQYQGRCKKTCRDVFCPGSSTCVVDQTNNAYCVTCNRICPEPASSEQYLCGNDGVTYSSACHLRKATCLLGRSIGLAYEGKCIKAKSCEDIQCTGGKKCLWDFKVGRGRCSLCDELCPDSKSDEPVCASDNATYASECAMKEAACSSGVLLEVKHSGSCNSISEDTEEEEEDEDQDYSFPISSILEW
Luciferin 4-monooxygenase (Photinus pyralis), sequence (P08659 whole entry, looked up): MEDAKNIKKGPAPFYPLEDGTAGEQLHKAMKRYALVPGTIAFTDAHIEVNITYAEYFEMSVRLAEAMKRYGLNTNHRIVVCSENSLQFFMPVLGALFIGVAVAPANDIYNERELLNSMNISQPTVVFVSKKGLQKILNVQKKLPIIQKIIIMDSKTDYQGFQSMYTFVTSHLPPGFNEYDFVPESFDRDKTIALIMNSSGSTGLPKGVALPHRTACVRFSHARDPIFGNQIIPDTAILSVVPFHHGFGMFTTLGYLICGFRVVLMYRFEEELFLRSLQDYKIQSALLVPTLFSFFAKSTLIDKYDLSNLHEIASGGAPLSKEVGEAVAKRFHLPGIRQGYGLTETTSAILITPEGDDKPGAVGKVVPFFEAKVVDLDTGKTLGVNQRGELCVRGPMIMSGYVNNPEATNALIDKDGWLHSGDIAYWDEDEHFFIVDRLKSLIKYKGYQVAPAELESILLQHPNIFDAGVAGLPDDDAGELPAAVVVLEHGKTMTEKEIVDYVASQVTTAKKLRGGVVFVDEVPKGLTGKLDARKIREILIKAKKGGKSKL
Focal adhesion kinase 1 (Homo sapiens), sequence (Q05397 whole entry, looked up): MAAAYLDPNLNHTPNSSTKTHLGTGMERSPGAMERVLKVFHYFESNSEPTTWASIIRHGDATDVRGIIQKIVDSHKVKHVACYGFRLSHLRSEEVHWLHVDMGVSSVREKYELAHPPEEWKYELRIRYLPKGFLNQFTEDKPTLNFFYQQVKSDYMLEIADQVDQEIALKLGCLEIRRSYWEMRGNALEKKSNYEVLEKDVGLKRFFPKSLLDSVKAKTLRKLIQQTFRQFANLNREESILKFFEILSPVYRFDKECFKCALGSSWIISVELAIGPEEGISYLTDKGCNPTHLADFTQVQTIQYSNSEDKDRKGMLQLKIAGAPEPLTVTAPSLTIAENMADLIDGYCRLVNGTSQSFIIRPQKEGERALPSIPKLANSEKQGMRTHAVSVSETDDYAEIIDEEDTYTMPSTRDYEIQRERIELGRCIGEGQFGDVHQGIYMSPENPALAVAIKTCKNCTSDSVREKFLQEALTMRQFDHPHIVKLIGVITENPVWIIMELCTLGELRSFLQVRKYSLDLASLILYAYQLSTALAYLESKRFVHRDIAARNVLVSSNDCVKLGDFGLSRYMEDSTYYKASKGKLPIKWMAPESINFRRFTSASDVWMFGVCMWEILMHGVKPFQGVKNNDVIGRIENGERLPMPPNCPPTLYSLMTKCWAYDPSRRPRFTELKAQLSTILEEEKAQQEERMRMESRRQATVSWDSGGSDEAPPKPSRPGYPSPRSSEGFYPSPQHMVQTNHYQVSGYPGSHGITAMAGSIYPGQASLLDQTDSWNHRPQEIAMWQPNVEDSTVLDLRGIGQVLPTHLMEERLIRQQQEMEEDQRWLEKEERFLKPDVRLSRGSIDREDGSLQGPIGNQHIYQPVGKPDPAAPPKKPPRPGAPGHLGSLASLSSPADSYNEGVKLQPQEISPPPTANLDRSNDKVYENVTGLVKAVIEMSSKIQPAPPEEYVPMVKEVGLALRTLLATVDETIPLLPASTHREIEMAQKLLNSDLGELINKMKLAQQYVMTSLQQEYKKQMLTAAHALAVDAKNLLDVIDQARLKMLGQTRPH

For the compound `CCOC(=O)C[C@H]1[C@H](OC(=O)c2ccc(-c3ccccc3)cc2)[C@@H](NC(=O)c2ccc(-c3ccccc3)cc2)c2cc(OCCCO)ccc2N1C(=O)Cc1ccc(OC)cc1`, the composite z-score in test [1] is 0.225; in [3], -0.0146; in test [4] it was -0.125; in test [5], -0.0968; in [6], 0.589; in [7], -0.002. Besides, the composite z-score in [8] is -0.316; in test [9], -0.15; in [10], 0.363; in test [11], 0.296; in test [12] it was 0.226; in test [13] it was 0.315. Further, the composite z-score in [14] is 0.656; in [15], 0.13; in test [16] it was -0.167; in [18], -0.245; in [19], -0.0591. In test [2], the composite Z-score was -0.576 (inactive). The z-score is 0.322 in test [17] and 0.735 (inactive) in [20].
In the case of `COCCOC(=O)N1C(=O)[C@@]2(c3cc(C#CC4=CCCCC4)ccc31)[C@H](C(=O)N1CCc3cc(OC)c(OC)cc3C1)[C@H]1C(=O)O[C@H](c3ccccc3)[C@H](c3ccccc3)N1[C@@H]2c1ccccc1OCCO`, the composite z-score in test [1] was -0.092; in [3] it was -0.068; in test [4] it was -0.118; in test [5] it was -0.0205; in [6], -0.0785; in [7], 0.498. For the same compound, the composite z-score in [8] was 0.6; in test [9], 1.03; in [10], 1.07; in test [11], -0.13; in test [12], 0.487; in test [13], -0.106. Further, the composite z-score in test [14] is 0.061; in test [15], 1.29; in test [16], 1.66; in test [18] it was 1; in test [19] it was 0.747. For the same compound, the composite Z-score in [2] was -0.243 (inactive). Further, the results for the z-score in [17] and in [20] were -1.11 and -1.62 (inactive), respectively.
With `COc1ccccc1CN1C(=O)c2ccccc2[C@@H](C(=O)NCCN2CCOCC2)[C@@H]1c1ccc(CO)cc1`, the composite z-score in test [1] was 0.305; in test [3], -0.0824; in test [4], -0.0548; in [5] it was 0.769; in test [6], 1.29; in test [7], 1.08. Further, the composite z-score in test [8] is 0.287; in test [9], -0.159; in [10], -0.15; in test [11] it was -0.355; in [12], 0.789; in test [13] it was -0.444. The composite z-score in [14] was 0.234; in test [15], 0.912; in [16], 1.26; in [18] it was -0.0327; in [19], 0.285. In addition, the composite Z-score in [2] was -0.275 (inactive). The results for the z-score in [17] and in [20] were 0.708 and 0.706 (inactive), respectively.
For the compound `Cc1ccc(S[C@]2(C(=O)NCC(C)C)CC(=O)N(Cc3ccccc3)[C@@H]2c2ccc(CO)cc2I)cc1`, the composite z-score in test [1] is 0.256; in test [3] it was 0.0301; in test [4], -0.125; in test [5], 0.633; in test [6] it was 1.21; in test [7], 0.888. In addition, the composite z-score in test [8] was found to be 1.18; in [9] it was 0.718; in test [10] it was 0.939; in test [11] it was 1.38; in test [12], 0.904; in test [13], 0.139. Moreover, the composite z-score in test [14] was 0.312; in test [15], 1.27; in test [16] it was 0.564; in test [18], 0.536; in test [19] it was 0.503. The composite Z-score in test [2] was 0.552 (inactive). Moreover, the z-score was 1.03 in test [17] and -0.56 (inactive) in test [20].
For the compound `O=C1OCCC=C[C@H]2OC34C=CCN(Cc5ccccc5)C(=O)[C@H]3N(CCCCCCO)C(=O)[C@@H]4C12` (stereo not given in full), the composite z-score in [1] was -0.0045; in test [3], -0.241; in test [4], -0.171; in test [5], 0.898; in test [6], 1.2; in test [7], 0.0054. Besides, the composite z-score in test [8] is 0.409; in [9], -1.02; in [10], -0.745; in test [11], 0.0899; in test [12], -0.374; in test [13], -0.574. Also, the composite z-score in [14] is -0.873; in test [15], -0.0109; in test [16], -1.02; in test [18] it was 0.798; in [19], -0.828. Besides, the composite Z-score in test [2] was 0.0421 (inactive). Also, the z-score in test [17] was 0.544; in test [20] it was 0.467 (inactive).
`COCCOC(=O)N1C(=O)[C@@]2(c3cc(C#CC4(O)CCCCCC4)ccc31)[C@H](C(=O)N1CCCCCCC1)[C@H]1C(=O)O[C@H](c3ccccc3)[C@H](c3ccccc3)N1[C@@H]2c1ccccc1OCCO`: the composite z-score stood at 0.155 in test [1]; 0.922 in test [3]; 0.191 in test [4]; 0.452 in test [5]; 2.83 in test [6]; 0.542 in test [7]. Besides, the composite z-score worked out at 1.33 in [8]; 1.09 in [9]; 0.827 in [10]; 1.24 in [11]; 1.22 in test [12]; 0.808 in test [13]. Moreover, the composite z-score amounted to 0.832 in test [14]; 1.42 in test [15]; 1.11 in test [16]; 0.955 in [18]; 1.39 in test [19]. In addition, in test [2], the composite Z-score was 0.176 (inactive). In addition, the z-score in test [17] is -1.04; in [20], -0.969 (inactive).
On to `CCOC(=O)C1=CC[C@@H](c2ccccc2Cl)N(S(=O)(=O)c2ccc(C)cc2)C1`, for which the composite z-score in test [1] stood at 0.963; in [3], 0.0738; in [4], 0.145; in test [5], 0.563; in test [6], 2.04; in [7], 0.837. Besides, the composite z-score in test [8] was 1.06; in test [9] it was -1.04; in test [10] it was 1.04; in test [11], 1.15; in [12], 1.18; in [13] it was 1.29. Besides, the composite z-score is 0.838 in test [14]; 0.37 in [15]; 0.163 in test [16]; -0.612 in [18]; 0.91 in [19]. Further, the composite Z-score in [2] was 0.817 (inactive). The z-score in test [17] was 2.73; in [20], 0.614 (inactive).
Take `O=C1C[C@]2(c3ccc([N+](=O)[O-])cc3)C(=O)N(CC(F)(F)F)c3cc(CO)ccc3[C@H]2N1CC12CC3CC(CC(C3)C1)C2`: the composite z-score is -0.0746 in test [1]; -0.0362 in test [3]; -0.168 in [4]; 0.499 in [5]; 1.15 in test [6]; -0.221 in [7]. Besides, the composite z-score was -0.0575 in test [8]; 0.167 in [9]; 0.556 in [10]; -0.239 in [11]; -0.369 in test [12]; 0.0419 in test [13]. Also, the composite z-score in test [14] was -1.16; in test [15] it was 0.77; in test [16], 0.0808; in [18], 0.551; in test [19], 0.122. Moreover, the composite Z-score in test [2] is -0.171 (inactive). Further, the z-score in test [17] was 0.297; in test [20], 1.09 (inactive).
